Assay results published in the supplement of paper PMC12282887.
± gives the standard deviation of the averaged measurements.

Legend:
Assay in all cases: promoter activity interaction Z-score (Lux/OD deviation from empty-vector control); higher = stronger promoter induction by the compound
[1] = system: E. coli BW25113 acrABp lux reporter
Procedure, shortened: (§1)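 Wild-type E. coli BW25113 and three single-gene deletion strains, each carrying a low-copy luxCDABE promoter reporter, were grown at 37°C in 40 µl LB Lennox per well of a 384-well plate. Every compound was applied at four 1:2 dilutions in biological duplicates, and OD600 and luminescence were read every 30 min for 12 h. Integration covered 0–8 h for wild type and 1–9 h for deletion strains, and wells under 10% of the median growth value were removed. Scores are Z-transformed residuals of growth-normalised luminescence fitted against a control.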

[2] = system: E. coli BW25113 marRABp lux reporter
Procedure, shortened: as §1

[3] = system: E. coli BW25113 micFp lux reporter
Procedure, shortened: as §1

[4] = system: E. coli BW25113 ompFp lux reporter
Procedure, shortened: as §1

[5] = system: E. coli BW25113 robp lux reporter
Procedure, shortened: as §1

[6] = system: E. coli BW25113 soxSp lux reporter
Procedure, shortened: as §1

[7] = system: E. coli BW25113 tolCp lux reporter
Procedure, shortened: as §1

[8] = 12.9 µg/ml, genetic background: wild type
[9] = 12.9 µg/ml, genetic background: ΔmarA
[10] = 12.9 µg/ml, genetic background: Δrob
[11] = 12.9 µg/ml, genetic background: ΔsoxS
[12] = 25.8 µg/ml, genetic background: wild type
[13] = 25.8 µg/ml, genetic background: ΔmarA
[14] = 25.8 µg/ml, genetic background: Δrob
[15] = 25.8 µg/ml, genetic background: ΔsoxS
[16] = 51.6 µg/ml, genetic background: wild type
[17] = 51.6 µg/ml, genetic background: ΔmarA
[18] = 51.6 µg/ml, genetic background: Δrob
[19] = 51.6 µg/ml, genetic background: ΔsoxS
[20] = 103.1 µg/ml, genetic background: wild type
[21] = 103.1 µg/ml, genetic background: ΔmarA
[22] = 103.1 µg/ml, genetic background: Δrob
[23] = 103.1 µg/ml, genetic background: ΔsoxS

## CC(C)Cc1ccc(C(C)C(=O)O)cc1 (configuration not stated) [Ibuprofen]
[1]; [8]
  promoter activity interaction Z-score: 0.434 ± 0.3
[1]; [9]
  promoter activity interaction Z-score: -0.569 ± 0.69
[1]; [10]
  promoter activity interaction Z-score: 0.0303 ± 0.11
[1]; [11]
  promoter activity interaction Z-score: 0.455 ± 0.63
[1]; [12]
  promoter activity interaction Z-score: 0.485 ± 0.088
[1]; [13]
  promoter activity interaction Z-score: 0.667 ± 0.1
[1]; [14]
  promoter activity interaction Z-score: -0.156 ± 0.0041
[1]; [15]
  promoter activity interaction Z-score: -0.0442 ± 0.022
[1]; [16]
  promoter activity interaction Z-score: 0.366 ± 0.24
[1]; [17]
  promoter activity interaction Z-score: -0.62 ± 0.53
[1]; [18]
  promoter activity interaction Z-score: 0.236 ± 0.13
[1]; [19]
  promoter activity interaction Z-score: 0.0533 ± 0.45
[1]; [20]
  promoter activity interaction Z-score: 0.11 ± 0.073
[1]; [21]
  promoter activity interaction Z-score: 2.18 ± 0.32
[1]; [22]
  promoter activity interaction Z-score: -0.393 ± 0.093
[1]; [23]
  promoter activity interaction Z-score: -0.205 ± 0.13
[2]; [8]
  promoter activity interaction Z-score: 0.196 ± 0.28
[2]; [9]
  promoter activity interaction Z-score: 0.232 ± 0.58
[2]; [10]
  promoter activity interaction Z-score: 0.124 ± 0.06
[2]; [11]
  promoter activity interaction Z-score: 0.193 ± 0.14
[2]; [12]
  promoter activity interaction Z-score: 0.212 ± 0.12
[2]; [13]
  promoter activity interaction Z-score: 0.172 ± 0.49
[2]; [14]
  promoter activity interaction Z-score: 0.0582 ± 0.32
[2]; [15]
  promoter activity interaction Z-score: 0.0302 ± 0.03
[2]; [16]
  promoter activity interaction Z-score: 0.119 ± 0.036
[2]; [17]
  promoter activity interaction Z-score: -0.396 ± 0.089
[2]; [18]
  promoter activity interaction Z-score: 0.159 ± 0.17
[2]; [19]
  promoter activity interaction Z-score: -0.0798 ± 0.073
[2]; [20]
  promoter activity interaction Z-score: -0.239 ± 0.093
[2]; [21]
  promoter activity interaction Z-score: 0.541 ± 0.8
[2]; [22]
  promoter activity interaction Z-score: 0.0177 ± 0.01
[2]; [23]
  promoter activity interaction Z-score: -0.0508 ± 0.43
[3]; [8]
  promoter activity interaction Z-score: 0.145 ± 0.18
[3]; [9]
  promoter activity interaction Z-score: -0.00146 ± 0.055
[3]; [10]
  promoter activity interaction Z-score: -0.209 ± 0.0032
[3]; [11]
  promoter activity interaction Z-score: 0.214 ± 0.16
[3]; [12]
  promoter activity interaction Z-score: 0.384 ± 0.26
[3]; [13]
  promoter activity interaction Z-score: 0.0835 ± 0.1
[3]; [14]
  promoter activity interaction Z-score: -0.0551 ± 0.11
[3]; [15]
  promoter activity interaction Z-score: 0.0794 ± 0.022
[3]; [16]
  promoter activity interaction Z-score: -0.0155 ± 0.081
[3]; [17]
  promoter activity interaction Z-score: 0.0304 ± 0.18
[3]; [18]
  promoter activity interaction Z-score: -0.00979 ± 0.056
[3]; [19]
  promoter activity interaction Z-score: 0.259 ± 0.28
[3]; [20]
  promoter activity interaction Z-score: 0.239 ± 0.31
[3]; [21]
  promoter activity interaction Z-score: -0.0514 ± 0.092
[3]; [22]
  promoter activity interaction Z-score: -0.0741 ± 0.16
[3]; [23]
  promoter activity interaction Z-score: 0.193 ± 0.12
[4]; [8]
  promoter activity interaction Z-score: 0.335 ± 0.31
[4]; [9]
  promoter activity interaction Z-score: 0.335 ± 0.075
[4]; [10]
  promoter activity interaction Z-score: -0.132 ± 0.56
[4]; [11]
  promoter activity interaction Z-score: 0.513 ± 0.44
[4]; [12]
  promoter activity interaction Z-score: 0.726 ± 0.49
[4]; [13]
  promoter activity interaction Z-score: 1.13 ± 1.1
[4]; [14]
  promoter activity interaction Z-score: 0.704 ± 0.75
[4]; [15]
  promoter activity interaction Z-score: -0.184 ± 0.45
[4]; [16]
  promoter activity interaction Z-score: 0.353 ± 0.34
[4]; [17]
  promoter activity interaction Z-score: 0.469 ± 0.28
[4]; [18]
  promoter activity interaction Z-score: 0.418 ± 0.24
[4]; [19]
  promoter activity interaction Z-score: 0.0995 ± 0.085
[4]; [20]
  promoter activity interaction Z-score: 0.349 ± 0.46
[4]; [21]
  promoter activity interaction Z-score: 1.78 ± 0.81
[4]; [22]
  promoter activity interaction Z-score: 0.954 ± 1.3
[4]; [23]
  promoter activity interaction Z-score: -0.0643 ± 0.52
[5]; [8]
  promoter activity interaction Z-score: 0.839 ± 0.9
[5]; [9]
  promoter activity interaction Z-score: 0.214 ± 0.091
[5]; [10]
  promoter activity interaction Z-score: 0.6 ± 0.66
[5]; [11]
  promoter activity interaction Z-score: 0.59 ± 0.11
[5]; [12]
  promoter activity interaction Z-score: 1.19 ± 0.31
[5]; [13]
  promoter activity interaction Z-score: 2.36 ± 0.11
[5]; [14]
  promoter activity interaction Z-score: 0.557 ± 0.45
[5]; [15]
  promoter activity interaction Z-score: -0.577 ± 0.45
[5]; [16]
  promoter activity interaction Z-score: 0.25 ± 0.22
[5]; [17]
  promoter activity interaction Z-score: -0.675 ± 0.18
[5]; [18]
  promoter activity interaction Z-score: 0.24 ± 0.11
[5]; [19]
  promoter activity interaction Z-score: -0.0538 ± 0.089
[5]; [20]
  promoter activity interaction Z-score: 0.337 ± 0.38
[5]; [21]
  promoter activity interaction Z-score: 0.9946 ± 0.0074
[5]; [22]
  promoter activity interaction Z-score: 0.346 ± 0.75
[5]; [23]
  promoter activity interaction Z-score: 0.183 ± 1.1
[6]; [8]
  promoter activity interaction Z-score: 0.233 ± 0.39
[6]; [9]
  promoter activity interaction Z-score: -0.0514 ± 0.082
[6]; [10]
  promoter activity interaction Z-score: -0.201 ± 0.088
[6]; [11]
  promoter activity interaction Z-score: 0.159 ± 0.065
[6]; [12]
  promoter activity interaction Z-score: 0.503 ± 0.48
[6]; [13]
  promoter activity interaction Z-score: 0.0892 ± 0.08
[6]; [14]
  promoter activity interaction Z-score: -0.0188 ± 0.046
[6]; [15]
  promoter activity interaction Z-score: -0.109 ± 0.058
[6]; [16]
  promoter activity interaction Z-score: 0.0184 ± 0.19
[6]; [17]
  promoter activity interaction Z-score: -0.0994 ± 0.11
[6]; [18]
  promoter activity interaction Z-score: 0.111 ± 0.19
[6]; [19]
  promoter activity interaction Z-score: -0.0346 ± 0.014
[6]; [20]
  promoter activity interaction Z-score: -0.0139 ± 0.16
[6]; [21]
  promoter activity interaction Z-score: -0.0609 ± 0.081
[6]; [22]
  promoter activity interaction Z-score: -0.164 ± 0.23
[6]; [23]
  promoter activity interaction Z-score: -0.245 ± 0.15
[7]; [8]
  promoter activity interaction Z-score: -0.813 ± 0.87
[7]; [9]
  promoter activity interaction Z-score: 0.0288 ± 1.6
[7]; [10]
  promoter activity interaction Z-score: -0.78 ± 0.64
[7]; [11]
  promoter activity interaction Z-score: -0.147 ± 0.44
[7]; [12]
  promoter activity interaction Z-score: 0.563 ± 0.048
[7]; [13]
  promoter activity interaction Z-score: 0.78 ± 1.2
[7]; [14]
  promoter activity interaction Z-score: -0.284 ± 1.6
[7]; [15]
  promoter activity interaction Z-score: -0.361 ± 0.24
[7]; [16]
  promoter activity interaction Z-score: -0.451 ± 0.093
[7]; [17]
  promoter activity interaction Z-score: -0.139 ± 0.2
[7]; [18]
  promoter activity interaction Z-score: 0.442 ± 1.5
[7]; [19]
  promoter activity interaction Z-score: -0.22 ± 0.31
[7]; [20]
  promoter activity interaction Z-score: 0.199 ± 1.1
[7]; [21]
  promoter activity interaction Z-score: 0.757 ± 1.8
[7]; [22]
  promoter activity interaction Z-score: -0.377 ± 0.11
[7]; [23]
  promoter activity interaction Z-score: -0.341 ± 0.63
